JMJD2A Tudor = qHTS Assay for Inhibitors of JMJD2A-Tudor Domain. Lysine-specific demethylase 4A (Homo sapiens), O75164. AID 504339, 2011. Potency, µM (highest dose often 114 µM), inactives show top-dose activity change, negative = inhibition, most hits filed as inhibitors. 390,000 compounds, 4.4% hits. AlphaScreen JMJD2A-Tudor / H3K4me3 peptide binding; also: potency is read from the fitted curve at half-maximal effect; % is scaled to controls: 0 for no effect and ±100 for the full control effect; nearly all actives have a fitted effect of over 50% in size
PLK1 PBD inh = qHTS for Inhibitors of PLK1-PDB (polo-like kinase 1 - polo-box domain): Primary Screen. Serine/threonine-protein kinase PLK1 (Homo sapiens), P53350. Plk1 PBD binding of FITC phosphopeptide, fluorescence polarization. Potency, µM, inactives show max response, negative = inhibition, actives largely listed as inhibitors. 360,000 compounds, 2.8% hits. AID 720504, 2013; also: potency is read from the fitted curve at half-maximal effect; series mostly up to about 57 µM; % is scaled to controls: 0 for no effect and ±100 for the full control effect; nearly all actives have a fitted effect of over 65% in size
KAT2A inh = qHTS Assay for Inhibitors of GCN5L2; Histone acetyltransferase KAT2A (Homo sapiens), Q92830; GCN5L2 HAT assay, ThioGlo1 CoA-SH fluorescence; Potency, µM (series often up to 58.9 µM), for inactives: top-dose activity change, negative = inhibition, hits mostly inhibitors; 390,000 compounds, 0.21% hits; also: potency is read from the fitted curve at half-maximal effect; % is scaled to controls: 0 for no effect and ±100 for the full control effect
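Enzyme at 20nM final was mixed with library compounds for 15 min at room temperature. Peptide H3(1-25) at 75uM, acetyl-CoA at 70uM and ThioGlo1 at 50uM were then added. Plates were read immediately and after 20 min (Ex340nm/Em540nm).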
HP1b binding inh = HTS for Inhibitors of HP1-beta Chromodomain Interactions with Methylated Histone Tails. AlphaScreen HP1-beta / biotin-H3K9me3 peptide binding. Chromobox protein homolog 1 (Homo sapiens), P83916. 390,000 compounds, 0.56% hits. Potency, µM (top dose mostly 114 µM), inactives show at the top dose activity change, negative = inhibition, actives largely listed as inhibitors; also: potency is read from the fitted curve at half-maximal effect; nearly all actives have a fitted effect of over 70% in size
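AlphaScreen: HP1-beta (50 nM) preformed 30 min with biotin-H3(1-18)K9me3 peptide (50 nM) in PBS pH 7.4, 0.01% Tween-20. Compound added for 30 min at RT, then streptavidin donor/nickel chelate acceptor beads (10 ug/mL) for 30 min.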
PI5P4Ka inh = qHTS for Inhibitors of phosphatidylinositol 5-phosphate 4-kinase (PI5P4K) | 330,000 compounds, 1.2% hits | PI5P4Kalpha enzyme, ADP-Glo luminescence, 60 min; active compounds read low | AID 652105, 2013 | Phosphatidylinositol 5-phosphate 4-kinase type-2 alpha (Homo sapiens), P48426 | max response, %; active = max response of -50% or lower; inconclusive = between -30% and -50%; inactive = -30% or higher; also: value at the top dose of about 77 µM; % is scaled to controls: 0 for no effect and ±100 for the full control effect
Target sequence (P48426 whole entry, looked up): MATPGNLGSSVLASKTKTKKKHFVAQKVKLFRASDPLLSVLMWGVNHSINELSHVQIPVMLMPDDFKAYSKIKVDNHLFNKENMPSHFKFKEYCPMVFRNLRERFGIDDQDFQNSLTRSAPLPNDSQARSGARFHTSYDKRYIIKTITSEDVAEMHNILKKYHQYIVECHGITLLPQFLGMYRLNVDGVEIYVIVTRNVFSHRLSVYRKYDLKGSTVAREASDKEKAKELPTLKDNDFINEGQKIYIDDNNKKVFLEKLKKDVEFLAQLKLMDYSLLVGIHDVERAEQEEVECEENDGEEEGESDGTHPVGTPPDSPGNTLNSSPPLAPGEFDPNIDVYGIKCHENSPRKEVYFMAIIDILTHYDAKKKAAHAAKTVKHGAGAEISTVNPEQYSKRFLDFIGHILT
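Compounds were pin-transferred onto PI5P4Kalpha and substrate in HEPES pH 7.4 buffer with EGTA, CHAPS and 5% DMSO. ATP (5 microM final) started the reaction, which ran 60 minutes at room temperature before ADP-Glo detection.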
BAZ2B inh = qHTS Assay for Inhibitors of BAZ2B | AlphaScreen BAZ2B-H3K14Ac peptide displacement | Potency, µM (top dose mostly 114 µM), without a hit: top-dose activity change, negative = inhibition, most hits filed as inhibitors | 360,000 compounds, 4.4% hits | AID 504333, 2011; also: potency is read from the fitted curve at half-maximal effect; % is scaled to controls: 0 for no effect and ±100 for the full control effect; nearly all actives have a fitted effect of over 60% in size
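AlphaScreen displacement of biotin-H3(5-23)K14Ac peptide (50 nM final) from BAZ2B (50 nM final) in PBS pH 7.4, 0.01% Tween-20; complex preformed 30 min RT, then compounds (top 110 uM) 30 min RT, beads 20 min dark.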
Starred values were filed as active, the others as inactive; [ ] = dose if it differs, or a comment. A selection: hits, their analogues and other compounds. The true share with any hit is near 7%. Unless noted, calls follow the shape of the dose curve; as a rule, active = well fitted curve in the direction sought with a large enough effect; inconclusive = small, poorly fitted or top-dose-only effect, or another doubt; inactive = no such curve, though single readings can be large; an effect the other way counts as inactive or inconclusive.

Results for COc1cccc(-c2cc(=O)c3cc(NC(=O)c4ccc(N(C)C)cc4)ccc3[nH]2)c1 ?
JMJD2A Tudor: -12.6%; PLK1 PBD inh: -14.6%; KAT2A inh: 3.2%; HP1b binding inh: 24.2%; PI5P4Ka inh: -22.2; BAZ2B inh: 79.4µM*

How did CC(C)(C)NC(=O)C(c1c[nH]c2ccccc12)N(C(=O)Cn1nnc(-c2ccc(F)cc2)n1)c1cccc(O)c1 (centres undefined) do in these assays?
JMJD2A Tudor: 28.2µM*; PLK1 PBD inh: 26.7µM*; KAT2A inh: -11.3%; HP1b binding inh: inconclusive; PI5P4Ka inh: -20.9; BAZ2B inh: inconclusive

What do the screens show for `Cc1ccc(NC(=O)CN2C(=O)S/C(=C\c3cc(C)n(-c4ccc(C(=O)O)cc4)c3C)C2=O)cc1`?
JMJD2A Tudor: inconclusive; PLK1 PBD inh: 26.7µM*; KAT2A inh: -7.0%; HP1b binding inh: 2.3%; PI5P4Ka inh: inconclusive; BAZ2B inh: 50.1µM*

How did CCN(CC)c1ccc(NC(=O)c2ccc(Br)o2)c(C)c1 do in these assays?
JMJD2A Tudor: 56.2µM*; PLK1 PBD inh: -0.9%; KAT2A inh: -8.4%; HP1b binding inh: inconclusive; BAZ2B inh: 39.8µM*

What do the screens show for `CCOc1ccc(NC(=O)Cn2c(=O)n(CC(=O)NCCc3ccccc3)c(=O)c3sccc32)cc1`?
JMJD2A Tudor: -17.4%; KAT2A inh: -10.2%; HP1b binding inh: 21.8%; BAZ2B inh: 0.9%

How did O=C1NCCN(CC2CCN(CC3CCCC3)CC2)C1=O do in these assays?
JMJD2A Tudor: inconclusive; PLK1 PBD inh: -11.7%; HP1b binding inh: 10.6%; PI5P4Ka inh: -4.2

Results for Cc1ccc(S(=O)(=O)N2[C@@H](c3ccccc3F)C(C(=O)O)=CC[C@H]2c2cccc(C)c2)cc1 ?
JMJD2A Tudor: -19.7%; PLK1 PBD inh: -4.0%; KAT2A inh: -9.8%; HP1b binding inh: 45.0%; PI5P4Ka inh: -1.2; BAZ2B inh: -6.1%

What do the screens show for `COc1ccc(NS(=O)(=O)c2cc(NC(=O)C3CC3)ccc2N2CCCCC2)cc1`?
JMJD2A Tudor: -29.1%; PLK1 PBD inh: -9.5%; KAT2A inh: -1.7%; HP1b binding inh: 16.3%; PI5P4Ka inh: 1.5

What do the screens show for `Cc1ccccc1CC1(CO)CCCN(C(=O)Cc2c(F)ccc(F)c2F)C1` (centres undefined)?
JMJD2A Tudor: -15.3%; PLK1 PBD inh: 0.5%; KAT2A inh: -18.3%; HP1b binding inh: 56.0%; PI5P4Ka inh: 1.3; BAZ2B inh: -12.8%

How did CC1CCN(S(=O)(=O)N2CCCC(C(=O)NCc3ccc(F)cc3)C2)CC1 (centres undefined) do in these assays?
JMJD2A Tudor: 11.2µM*; PLK1 PBD inh: 26.7µM*; KAT2A inh: 0.8%; HP1b binding inh: -19.7%[57 µM]; PI5P4Ka inh: -13.2; BAZ2B inh: -12.4%

How did Clc1ccc(-c2nc3ccccn3c2Nc2ccc3c(c2)OCCO3)s1 do in these assays?
JMJD2A Tudor: 44.7µM*; KAT2A inh: -8.7%; HP1b binding inh: inconclusive; BAZ2B inh: 13.9%

What do the screens show for `CN(CCOc1ccccc1)CC(=O)Nc1ccc(Cl)c(S(=O)(=O)N(C)C)c1`?
JMJD2A Tudor: 2.82µM*; PLK1 PBD inh: -3.6%; KAT2A inh: 2.4%; HP1b binding inh: -7.5%; PI5P4Ka inh: 0.5

What do the screens show for `O=C(c1ccc([N+](=O)[O-])cc1)N1CCN(c2ncc(Br)cn2)CC1`?
JMJD2A Tudor: -10.1%; PLK1 PBD inh: 26.7µM*; KAT2A inh: -9.4%; HP1b binding inh: 18.2%; PI5P4Ka inh: -8.2; BAZ2B inh: 22.6%
